From PubChem BioAssay (NCI) come the findings set out here.

Each structure is given as a SMILES string. This is part of a sample that, as a whole, favours compounds with a hit. Of some 83,000 tested, about 20% had one in any assay.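 Interpretation: 100, growth as untreated; towards 0, rising growth inhibition; 0, no net growth; 0 to -100, cell death. Compounds scoring below 10 were considered active.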 A number with no mark means an inactive call. Activity calls are given as the source filed them.

Common to all, as to assay: NCI-60 one-dose screen, 48 h (100 = growth as untreated, 0 = no growth, -100 = all killed)
The test system of assay [1] is HCT-15 colon. The note with it: 10 µM unless noted.
Assay [2] concerns SNB-19 CNS. The note with it: 10 µM unless noted.
Assay [3] deals with U251 CNS. The note with it: 10 µM unless noted.
The test system of assay [4] is PC-3 prostate. The note with it: 10 µM unless noted.
Assay [5] deals with SK-MEL-5 melanoma. The following applies: 10 µM unless noted.
The test system of assay [6] is UACC-62 melanoma. The following applies: 10 µM unless noted.
The subject of assay [7] is LOX IMVI melanoma. The note with it: 10 µM unless noted.
Assay [8] relates to SK-MEL-28 melanoma. The following applies: 10 µM unless noted.
For assay [9], the system named is SK-MEL-2 melanoma. The following applies: 10 µM unless noted.
Assay [10] has as its system EKVX NSCLC. The following applies: 10 µM unless noted.
The test system of assay [11] is SN12C renal. The note with it: 10 µM unless noted.
Assay [12] relates to UO-31 renal. The following applies: 10 µM unless noted.
Assay [13] has as its system TK-10 renal. The following applies: 10 µM unless noted.
For assay [14], the system named is ACHN renal. The note with it: 10 µM unless noted.
Assay [15] concerns CAKI-1 renal. The note with it: 10 µM unless noted.
Assay [16] deals with A498 renal. The note with it: 10 µM unless noted.
For assay [17], the system named is CCRF-CEM leukemia. The following applies: 10 µM unless noted.
The test system of assay [18] is MOLT-4 leukemia. The following applies: 10 µM unless noted.
Assay [19] relates to HT29 colon. The note with it: 10 µM unless noted.
Assay [20] deals with SNB-75 CNS. The following applies: 10 µM.

As for `C=C1C(=O)O[C@H]2[C@H]1CC/C(Cn1cc(CNC(=O)c3cc4ccccc4[nH]3)nn1)=C\CC[C@@]1(C)O[C@@H]21`, the growth in assay [1] is 79.8%; in assay [2], 81.5%; in assay [3] it was 67.6%; in assay [4], 70.2%; in assay [5], 64.4%; in assay [6], 49.8%. The growth in assay [7] is -23.6% (active); in [8] it was 54.4%; in assay [9], 59.6%; in assay [10], 86.9%; in assay [11] it was 59.2%; in [12] it was 73.4%. Further, the growth in assay [13] was 53%; in assay [14], 55.8%; in assay [15] it was 80.8%; in assay [16] it was 106%; in [17] it was -18.8% (active); in assay [18], 4.74% (active).

As for `CCOC(=O)c1ccc2c(c1)c1c(C)c3cccnc3c(C)c1n2C`, the growth in [19] was 47.4%; in [20], 68%; in assay [2], 56.4%; in assay [3], 48.1%; in assay [4], 58.3%; in assay [5], 69.9%. In addition, the growth in [6] was 49.2%; in [7] it was 22.9%; in assay [8], 85.3%; in assay [9], 96%; in assay [11], 33.8%; in assay [12], 32%. In addition, the growth in assay [13] is 87.8%; in [14], 29.8%; in [15], 30.9%; in [16], 83.4%; in assay [17], 47.9%; in assay [18], 21.4%.

Regarding `Cn1c2ccc(Br)cc2c2c3c(c4c5ccccc5[nH]c4c21)C(=O)N(O)C3=O`, the growth in [19] is -76.4% (active); in [3] it was -71% (active); in [4], -43.9% (active); in assay [5] it was -97.8% (active); in assay [6], -72.3% (active); in [7] it was -80.9% (active). Also, the growth in [8] is -79.3% (active); in assay [9], -74.4% (active); in assay [11] it was -71.9% (active); in assay [12], -95.4% (active); in assay [13], -72.2% (active); in [14], -66.3% (active). The growth in assay [15] was -76.6% (active); in [16], -43.7% (active); in [17] it was -16% (active); in assay [18], -28% (active).

As for `CN1CCN(Cc2ccc(NC(=O)c3nc4ccc5[nH]ncc5c4c4c3CCC4)cc2C(F)(F)F)CC1`, the growth in assay [19] was -66% (active); in assay [2] it was -76.7% (active); in assay [3], -93.7% (active); in [4], -64.8% (active); in assay [5], 88.5%; in assay [6], -61.7% (active). Also, the growth is -86.8% (active) in [7]; 104% in assay [9]; -82.7% (active) in [11]; -96.3% (active) in assay [12]; -91.2% (active) in assay [13]; -99.6% (active) in assay [14]. In addition, the growth is -97.4% (active) in assay [15], 84.6% in [16], -9.12% (active) in [17] and -38.7% (active) in assay [18].

Consider `CCN(CC)c1ccc(C(=N)c2ccc(N(CC)CC)cc2)cc1`, for which the growth in assay [20] is -34.3% (active); in assay [2], 4.23% (active); in [4], 3.06% (active); in [5] it was -100% (active); in [6], -64.6% (active); in assay [8], -39.9% (active). In addition, the growth was -66.6% (active) in [9]; 12.4% in assay [10]; 0.751% (active) in assay [11]; -33.6% (active) in [12]; 10% in [13]; -9.36% (active) in assay [15]. Besides, the growth in assay [16] is -44.3% (active); in assay [17] it was 12.1%; in assay [18] it was -23.5% (active).

Take `N#Cc1ccc(N2Cc3ccccc3OC3=C2C(=O)c2c(O)ccc(O)c2C3=O)cc1`: the growth in assay [19] is -62.4% (active); in assay [20] it was 76%; in [2], 27.6%; in [3], 10.2%; in assay [4], -25.6% (active); in assay [5], 59.9%. Also, the growth in assay [6] was -26.3% (active); in assay [7], -49.7% (active); in assay [8], -32.2% (active); in [9], -24% (active); in assay [11], -32.9% (active); in assay [12], -80.5% (active). The growth in [13] was -84.4% (active); in [14] it was -59.9% (active); in [15] it was 2.96% (active); in [16] it was 93.4%; in [17] it was -8.98% (active).

On to `CC(C)CC1NC(C)(C)CO1` (stereo not given), for which the growth in assay [19] was 97.5%; in assay [2], 115%; in [3], 109%; in assay [5], 104%; in assay [6] it was 106%; in [7], 97.2%. The growth in [8] is 111%; in [9] it was 113%; in [10] it was 123%; in [11], 112%; in assay [12] it was 90.2%; in [13], 96.4%. The growth is 113% in assay [14], 92.5% in assay [15], 102% in [17] and 124% in [18].

Turning to `CCOC(=O)NNC(=S)Nc1ccccc1`, the growth in assay [19] was 105%; in [20], 95.2%; in [2], 97.9%; in [3] it was 101%; in assay [4] it was 100%; in assay [5] it was 100%. Also, the growth in [6] is 95.5%; in assay [7], 100%; in assay [8], 106%; in assay [9] it was 116%; in assay [11], 99%; in assay [12] it was 89.4%. In addition, the growth in assay [13] was 111%; in [14], 105%; in assay [15], 92.3%; in [16] it was 95.1%; in [17], 106%; in assay [18] it was 106%.

For `Nc1nc(-c2ccccc2)c(CCCOc2ccc(NC(=O)CBr)cc2)c(=O)[nH]1`, the growth in assay [1] was 101%; in assay [3] it was 86.4%; in assay [4], 107%; in assay [5] it was 92.9%; in assay [6] it was 90.3%; in assay [7], 20.3%. Moreover, the growth in assay [8] was 104%; in [9], 101%; in [10] it was 117%; in assay [11], 91.5%; in assay [12], 71%; in [13] it was 102%. Also, the growth is 96.2% in assay [14]; 106% in [15]; 103% in assay [16]; 29.1% in assay [17]; 96.1% in [18].

`Cc1cc(C(C)(C)C)ccc1S`: the growth is 97.5% in assay [19]; 91.4% in assay [20]; 105% in assay [2]; 109% in [3]; 85.6% in assay [4]; 111% in assay [5]. Further, the growth in assay [6] was 98.6%; in [7], 103%; in [8], 104%; in assay [9], 93.4%; in assay [10], 123%; in [11], 100%. The growth in assay [12] is 90.3%; in [13] it was 107%; in assay [15], 93.1%; in [16] it was 92.8%; in [17] it was 96%; in assay [18], 81.3%.

With `O=C(/C=C/c1cc(-c2ccc3c(c2)OCO3)n[nH]1)c1ccc2c(c1)OCO2`, the growth in assay [19] was 100%; in assay [20], 101%; in [2], 72%; in [3], 75.7%; in [4], 74.6%; in assay [5], 98%. Besides, the growth in assay [6] is 97.4%; in [7], 87.6%; in [8] it was 109%; in assay [9], 96.6%; in [11], 88.9%; in [12], 74.5%. In addition, the growth in [13] was 106%; in assay [15] it was 95.1%; in assay [16], 93.3%; in [17] it was 72.9%; in [18], 83.4%.

With `c1ccc(-c2nnc(-c3ccccn3)s2)nc1`, the growth in [20] is 70.4%; in [2], 97.9%; in [5], 97.2%; in assay [6], 95.7%; in assay [8] it was 127%; in assay [9], 104%. Moreover, the growth in assay [10] was 79.6%; in assay [11] it was 114%; in assay [12] it was 76.3%; in assay [13], 123%; in assay [15] it was 50.1%; in [16], 117%. The growth in assay [17] was 80.8%; in [18] it was 109%.

As to `C=C[C@@H]1C[C@@H]2Cc3cc(Cl)ccc3N1O2`, the growth is 97.7% in [1]; 89.7% in [3]; 94.9% in assay [4]; 102% in [5]; 96.5% in assay [6]; 92.5% in assay [7]. In addition, the growth in assay [8] was 103%; in assay [9] it was 107%; in [10] it was 90.2%; in assay [11] it was 94.9%; in assay [12], 101%; in [13] it was 101%. Also, the growth was 104% in assay [14]; 88.7% in assay [15]; 85.6% in assay [16]; -61.3% (active) in assay [17]; 26.4% in assay [18].

Turning to `O=C(CSc1nc2ccccc2[nH]1)Nc1ccc(-c2nc3ccccc3s2)c(Cl)c1`, the growth was 65% in assay [2]; 26.3% in [4]; 23.4% in [5]; 49.3% in [6]; 0.271% (active) in [8]; 51.2% in assay [9]. Besides, the growth in [10] is 27.1%; in assay [11], 35.1%; in assay [12], 8.16% (active); in assay [13], 30.1%; in [15] it was 26.9%; in [16] it was 71.8%. In addition, the growth in assay [18] is 81.3%.
